Screen size: about 52,000 compounds; about 4,300 (8.3%) were called active. Many of the other results were omitted from the sample, so actives are more common in it than they were. Unmarked numbers belong to inactive results. No stated cut-off is given here; in the data, active means survival mostly below about 52% (no sharp cut-off); inactive means mostly above about 56%.

This assay concerns DeltatarO mutant. As to the kind of experiment: growth inhibition of S. aureus wild type versus tarO mutant, primary screen, teichoic acid synthesis inhibitors, RN4220, OD600 (AID 463173). The following applies: OD600, 18 h, hits give low values, screened at 18.75 µg/mL (by protocol).
`COc1cc(CNC(=O)c2ccc3c(c2)N(C)C(=O)C2CCCCN32)cc(OC)c1OC` (configuration not stated): the survival was 69%.

`CCOc1ccccc1CNC(=O)c1ccc(Cn2c(=O)c3cccn3c3cccnc32)cc1`: the survival was 44% (active).

As for `CC1CCN(S(=O)(=O)c2ccc3c(c2)oc(=O)n3CC(=O)N2CCCCC2)CC1`, the survival is 66%.

Consider `CC1(C)Oc2ccc3ccc(=O)oc3c2-c2cn[nH]c21`, for which the survival is 69%.

As for `Cc1ccc(CN(Cc2ccco2)C(=O)c2cccc(C)c2)cc1`, the survival was 68%.

With `Cc1cccc(N(C)c2ccc3cc(S(=O)(=O)N4CCCC4)ccc3n2)c1`, the survival is 96%.

Consider `CCN1CCc2c(sc(-n3cccc3)c2C(C)NC(=O)Nc2ccc(Br)cc2)C1` (configuration not stated), for which the survival is 102%.

For `O=CN1CCN(C(=O)c2ccc(F)cc2)CC1`, the survival is 78%.

Regarding `CCc1ccc(-n2nc(C)c3c(C)cc(=O)n(CC(=O)Nc4ccc(OC)c(OC)c4)c32)cc1`, the survival is 84%.

Consider `O=C(NCc1ccccc1Cl)c1c2c(nc3ccccc13)C(=O)N(C1CCCCC1)C2`, for which the survival is 92%.

Take `COc1ccc(C2C=C(c3ccccc3)Nc3nc(NC(=O)/C=C/c4ccccc4Cl)nn32)cc1` (configuration not stated): the survival is 96%.

Consider `Cc1ccc(C2C=C(c3ccc(F)cc3)Nc3nc(CCCO)nn32)cc1` (configuration not stated), for which the survival was 53%.

For the compound `Cc1ccc2c(c1)N(CCC(=O)NCc1ccccc1Cl)C(=O)CO2`, the survival was 40% (active).

For the compound `CCc1ccc2ncc3c(-c4ccc(C)cc4)nn(CC(=O)Nc4ccc(C)cc4)c3c2c1`, the survival is 55%.

Consider `COC(=O)CC1Oc2ccc(Cl)cc2-n2cc(-c3ccccc3)nc21` (configuration not stated), for which the survival was 63%.

Turning to `Cc1cccc(N2CCN(C(=O)Cn3cnc4sc(C)c(S(=O)(=O)N5CCN(c6ncccn6)CC5)c4c3=O)CC2C)c1` (configuration not stated), the survival is 67% (active).

With `COc1ccc(Cn2c(=O)c3ccccc3n3c(-c4ccc(C)cc4)nnc23)cc1`, the survival was 90%.

Regarding `COc1cc(NC(=O)c2cc3c(=O)n(Cc4cccs4)ccc3nc2C)cc(OC)c1OC`, the survival is 0% (active).

In the case of `Cc1c(Cl)cccc1-n1ncc(C(=O)Nc2ccc(Br)cc2F)c1C1CCNCC1`, the survival is 87%.

Take `COc1cccc(CNC(=O)Cn2cc3c(n2)-c2c(oc(C(=O)N4CCCC4)c2C)CC3)c1`: the survival was 76%.

Turning to `COc1cc2nc(NCc3ccccc3Cl)n3nc(-c4cccnc4)nc3c2cc1OC`, the survival was 105%.

For `COc1ccc(C(=O)NCC(c2cccnc2)N2CCc3ccccc32)cc1` (configuration not stated), the survival is 46% (active).

Take `Cc1cc(C)c(NC(=O)CSc2nncn3c2cc2oc(C)cc23)c(C)c1`: the survival is 65%.

Turning to `CC1CCCCN1C(=O)CSc1nnc2c3ccccc3n(CC(=O)O)c2n1` (configuration not stated), the survival was 97%.

Take `COc1ccc(CC(=O)NCc2nc3cccnc3n2Cc2ccccc2)cc1`: the survival was 80%.

Consider `COc1ccc(N2CCN(C(=O)c3nn(-c4ccc(C)cc4)c(=O)n(C)c3=O)CC2)cc1`, for which the survival is 71%.

For `CCOC(=O)CSc1nc(-c2ccccc2)cc(C(F)(F)F)c1C#N`, the survival was 70%.

On to `CCC(C)NC(=O)C1CCN(C(=O)c2cc3sccc3n2Cc2ccc(Cl)cc2)CC1` (configuration not stated), for which the survival was 45% (active).

`O=C1CCSc2ccc(S(=O)(=O)Nc3ccc(Cl)c(C(F)(F)F)c3)cc2N1`: the survival was 72%.

With `O=C(CN1C(=O)CC(c2ccco2)Sc2ccccc21)Nc1ccc(Br)cc1` (configuration not stated), the survival is 75%.

Turning to `Cc1ccc2c(c1)-c1onc(C(=O)N3CCN(c4cc(C)ccc4C)CC3)c1CO2`, the survival is 66%.

Turning to `CCCN(CCC)C(=O)Cn1c(=O)n(-c2cccc(C(F)(F)F)c2)c(=O)c2c(C)c(C)sc21`, the survival is 44%.

`COc1cccc(CNC(=O)Cn2c(SCC(=O)Nc3ccc(F)cc3)nc3ccccc32)c1`: the survival was 8% (active).

As for `C=C(C)c1cccc(C(C)(C)NC(=O)N(C)C2CCN(C)CC2)c1`, the survival is 82%.

For the compound `O=c1c(NCc2cccs2)nccn1-c1ccccc1`, the survival was 68%.

Consider `Cc1ccc(S(=O)(=O)N2CCNCC2)cc1`, for which the survival is 87%.

Turning to `COc1cc(C(=O)Nc2ccc(Cl)c(-c3nc4ncccc4o3)c2)cc(OC)c1OC`, the survival is 123%.

As for `COc1ccc(NS(=O)(=O)c2ccc3[nH]c4c(c3c2)CCCCC4)cc1`, the survival is 117%.

As to `Cc1ccc2c(=O)cc(C(=O)Nc3c(C(=O)Nc4cccc(Cl)c4)oc4ccccc34)oc2c1`, the survival is 36% (active).

Take `Cc1cc(O)c(C(c2ccc(F)cc2)N2CCCCC2)c(=O)n1Cc1ccco1` (configuration not stated): the survival was 75%.

`O=S(=O)(Nc1cccc(-c2ccc(N3CCOCC3)nn2)c1)c1ccc(F)cc1F`: the survival is 62%.

In the case of `CCOc1ccc(C2Nc3c(C)cccc3-c3cc(C)nn32)cc1` (configuration not stated), the survival was 0% (active).

With `CCc1ccc(CNC(=O)c2ccc3nc(SCc4ccc(F)cc4)n(C)c3c2)cc1`, the survival was 94%.

`Cc1nc2cc3ccccc3cc2c(=O)[nH]1`: the survival was 47% (active).

On to `O=C(NCCC1=CCCCC1)c1ccc2c(c1)N(Cc1ccccc1)C(=O)c1ccccc1S2=O` (configuration not stated), for which the survival was 70%.

As for `Cc1cc(C)cc(OCCOCCn2c(-c3ccc(Cl)cc3)nc3ccccc3c2=O)c1`, the survival is 43% (active).

For `Cc1ccc(OCCSc2nc3ccccc3n2CC(=O)N2CCCCC2)cc1C`, the survival is 46% (active).

As to `CC1=CCC2C(=O)N(C3CCCCC3)C(=O)C2C1` (configuration not stated), the survival is 79%.

Consider `O=C(Nc1ccc(Br)cc1)c1cc(-c2cccs2)nc2ccccc12`, for which the survival was 83%.

For the compound `Cc1ccc(-n2c(C)cc(/C=C3\SC(=O)NC3=O)c2C)cc1`, the survival was 95%.

With `O=C(Cc1ccc(F)cc1)NCCc1csc(-c2cccc(F)c2)n1`, the survival was 88%.

For `Cc1oc2ncn(C)c(=O)c2c1C(=O)Nc1ccccn1`, the survival is 102%.

On to `CCN(CC)c1cc(NC2CCCCC2)c2c3c(onc13)-c1ccccc1C2=O`, for which the survival is 1% (active).

As for `O=C(CN1C(=O)C2CCCCN2c2ccc(C(=O)N3CCCC3)cc21)NCc1ccccc1F` (configuration not stated), the survival is 99%.

As to `COC(=O)c1sc2cccc(F)c2c1S(=O)(=O)Nc1ccc(N(C)C)cc1`, the survival is 66%.

Regarding `CCc1ccc(C(=O)c2cn(CC(=O)Nc3ccc(OC)cc3)c3cc4c(cc3c2=O)OCO4)cc1`, the survival was 81%.

In the case of `COc1ccc(CCNC(=O)C(=O)NCC(c2ccco2)S(=O)(=O)c2ccccc2)cc1OC` (configuration not stated), the survival is 54%.

`Cc1ccccc1CN1C(=O)c2ccccc2Sc2ccc(C(=O)NCc3cccs3)cc21`: the survival is 93%.

In the case of `COc1ccc(NC(=O)C(CC(C)C)NS(=O)(=O)c2ccc3c(c2)oc(=O)n3C)cc1Cl` (configuration not stated), the survival is 127%.

For `CCCn1c2ccccc2c2cnn(CC(=O)NC(C)CC)c(=O)c21` (configuration not stated), the survival is 72%.

`Cc1ccc(NC(=O)/C(C#N)=C/c2cc(C)n(-c3ccc(F)cc3)c2C)cc1C`: the survival is 65%.

Regarding `Cc1ccc2c(c1)cc1c(=O)n(CC(=O)N3CCCCC3)nc(C)n12`, the survival is 90%.

(Values after PubChem BioAssay AID463173 (ICCB-Longwood Screening Facility, Harvard Medical School, 2010).)
